# Assay outcomes from PubChem.
# PD-1 reversal – activators reversing PD-1 mediated T-cell inhibition. primary human CD4 T cells, PD-L1 beads, CellTiter-Glo 96 h. activation, % (test concentration not listed). 29,000 tested, under 10 active; call rule not given here;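 note: 0% = median vehicle wells and 100% = positive control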
# NOMO-1 viab – STK33 inhibitor candidate reducing NOMO-1 cell viability; AID 2330; inhibition, % (no concentration beside the values); NOMO-1 AML viability, CellTiter-Glo luminescence, 72 h; 37,000 tested, 7.5% active; in the data active = inhibition above about 80%
# STK33 inh – human STK33 kinase inhibition; Q9BYT3; ADP-Glo luminescence, MBP substrate; inhibition, % at 12.5 µM; 27,000 tested, 0.44% active; in the data active = inhibition above about 20%
# Target sequence (Q9BYT3 whole entry, looked up): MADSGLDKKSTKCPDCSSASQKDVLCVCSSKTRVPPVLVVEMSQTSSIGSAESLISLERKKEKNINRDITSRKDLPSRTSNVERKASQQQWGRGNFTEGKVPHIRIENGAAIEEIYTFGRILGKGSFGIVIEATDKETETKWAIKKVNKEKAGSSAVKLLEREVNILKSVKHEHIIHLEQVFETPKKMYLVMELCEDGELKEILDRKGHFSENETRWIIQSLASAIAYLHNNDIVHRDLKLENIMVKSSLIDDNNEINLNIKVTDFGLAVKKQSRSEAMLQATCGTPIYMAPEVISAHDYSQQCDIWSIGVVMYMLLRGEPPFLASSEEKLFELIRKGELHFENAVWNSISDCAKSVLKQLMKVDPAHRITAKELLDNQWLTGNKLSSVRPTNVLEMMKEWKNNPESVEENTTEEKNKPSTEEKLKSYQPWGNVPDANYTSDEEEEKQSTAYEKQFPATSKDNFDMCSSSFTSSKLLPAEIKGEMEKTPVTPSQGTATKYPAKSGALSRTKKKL
# Active calls of the source: *; ? = inconclusive; / = no result shown. The full list was thinned out, with hits kept by preference.
SMILES,PD-1 reversal,NOMO-1 viab,STK33 inh
CC(C)c1ccc2c(c1)CCC1[C@](C)(C(=O)O)CCC[C@]21C (stereo not given in full),-0.2,18.8,-5.6
CC(CO)(CO)NC(=S)Nc1ccc(F)c(Cl)c1,-0.2,22.3,/
CSc1c(CC(=O)NCCc2ccccc2)n(C)c2ccccc12,0.2,8.9,/
O=C(Nc1sc2c(c1C(=O)NCc1ccco1)CCCC2)c1sc2ccccc2c1Cl,/,70.4,3.2
Oc1c(C(Nc2ccccn2)c2ccccn2)cc(Cl)c2cccnc12 (stereo not given),/,111.8*,-0.3
Cc1cccc2c1N(C)C(=O)C2(O)CC(=O)c1ccco1 (stereo not given),-1.1,84.4*,-3.8
CCn1c(SCC(=O)Nc2cc(C(F)(F)F)cc(C(F)(F)F)c2)nnc1-c1ccncc1,/,38.9,0.6
Cc1cc(I)ccc1NC(=O)CN(c1cc(Cl)c(Cl)cc1Cl)S(C)(=O)=O,1.5,29.9,2.5
C[C@H]1CN([C@@H](C)CO)C(=O)c2cccc(NC(=O)Nc3ccccc3)c2O[C@@H]1CN(C)Cc1ccc(C(F)(F)F)cc1,1.6,104.0*,/
C[C@@H]1CN([C@H](C)CO)C(=O)c2cccc(NC(=O)CCCCCC(=O)Nc3ccccc3N)c2O[C@@H]1CN(C)CC1CCCCC1,1.3,118.6*,/
O=C(NCCCCCNC(=O)/C(Cc1ccccc1)=N/O)OCc1ccccc1,/,/,-1.8
Cn1c(SCc2ccccc2C#N)nnc1-c1ccc(NC(=O)c2ccc(F)cc2)cc1,0.0,35.8,2.0
C[C@H]1CN([C@@H](C)CO)C(=O)Cc2cc(NS(=O)(=O)c3ccc(Cl)cc3)ccc2O[C@H]1CN(C)CC1CC1,0.9,9.1,4.2
Cc1ccc(S(=O)(=O)N(C)C[C@@H]2Oc3c(NC(=O)Nc4ccc(C(F)(F)F)cc4)cccc3C(=O)N([C@@H](C)CO)C[C@H]2C)cc1,0.5,34.7,/
N#Cc1c(N)[nH]c(=S)c(C(N)=O)c1-c1cccc(Br)c1,-65.6,?,-7.1
N#Cc1c(NC(=O)COc2ccc3c(-c4ccccc4)cc(=O)oc3c2)sc2c1CCC2,/,95.7*,-2.4
C[C@@H]1CN([C@@H](C)CO)C(=O)c2cccc(NS(=O)(=O)c3ccc(F)cc3)c2O[C@H]1CN(C)C(=O)Nc1ccc(C(F)(F)F)cc1,0.2,2.0,/
O=C(Oc1ccc(Cl)cc1Cl)c1cccnc1SCCS(=O)(=O)c1ccccc1,-0.8,20.7,/
CC1(C)Cc2nc3nc(SCC(=O)c4ccc(Br)cc4)n(-c4ccccc4)c(=O)c3cc2CO1,-3.8,43.8,0.9
CCc1c(O)cc(O)c2c1O[C@H](C)CC2=O,-1.2,-4.6,0.3
CCOc1ccc2sc(C=NC(C)CC)c(O)c2c1 (stereo not given),0.4,28.3,/
C[C@@H]1CN([C@H](C)CO)C(=O)Cc2cc(NC(=O)Nc3cccc4ccccc34)ccc2O[C@H]1CN(C)Cc1ccc(Cl)c(Cl)c1,0.7,20.9,/
C[C@@H]1CN([C@@H](C)CO)C(=O)c2cccc(NC(=O)C3CCOCC3)c2O[C@@H]1CN(C)Cc1ccc(C(=O)Nc2ccccc2N)cc1,-2.2,126.4*,/
C[C@@H]1CCCCO[C@@H](CN(C)Cc2ccccc2)[C@@H](C)CN([C@H](C)CO)C(=O)c2cc(NS(=O)(=O)c3ccc(F)cc3)ccc2O1,-1.2,22.4,0.4
CC(=O)Nc1ccc(C(=O)CSc2nnc(-c3ccccc3Cl)o2)cc1,/,29.7,2.7
SMILES,PD-1 reversal,NOMO-1 viab,STK33 inh
C[C@@H]1CCCCO[C@H](CN(C)C(=O)Nc2cccc3ccccc23)[C@@H](C)CN([C@H](C)CO)C(=O)c2cc(NS(=O)(=O)c3ccc(F)cc3)ccc2O1,-3.8,93.8*,3.0
COc1cc(C2OC[C@@H]3[C@@H](c4cc(OC)c(O)c(OC)c4)OC[C@H]23)cc(OC)c1O (stereo not given in full),0.7,14.1,8.3
Cc1nn(CC(O)COc2ccc3c(c2)CCC3)c(C)c1Br (stereo not given),-5.4,95.9*,1.2
C[C@@H]1CCCCO[C@H](CN(C)Cc2ccc(Cl)c(Cl)c2)[C@@H](C)CN([C@H](C)CO)C(=O)c2cc(NC(=O)Nc3ccccc3)ccc2O1,-3.8,?,3.4
Cc1nc2nc[nH]n2c(=O)c1NS(=O)(=O)c1ccc2c(c1)CCCC2,1.9,-5.4,-2.8
CCCn1c2ccccc2c2nnc(SCCN3CCCCC3)nc21,/,28.1,-3.7
C[C@H]1CN([C@@H](C)CO)C(=O)Cc2cc(NC(=O)Nc3ccc(C(F)(F)F)cc3)ccc2O[C@H]1CN(C)Cc1ccc(Cl)c(Cl)c1,-17.1,135.7*,-1.5
Cc1nc(CSc2ncnc3sc4c(c23)CCCCC4)cs1,0.2,2.8,6.3
C[C@@H]1CN([C@@H](C)CO)C(=O)c2cc(NC(=O)Nc3ccc(C(F)(F)F)cc3)ccc2O[C@@H]1CN(C)C(=O)Nc1ccccc1,/,38.6,/
Cc1cc2c(c(=O)n1CCN1CCOCC1)C(c1cccc(F)c1)C(C#N)=C(N)O2 (stereo not given),-0.8,-1.4,/
COc1ccc(C(Nc2cc(C)ccn2)c2ccc3ccc(C)nc3c2O)cc1 (stereo not given),/,98.9*,4.1
CC(C)(O)CCc1cc2c(cc1O)O[C@H]1c3ccc(O)cc3OC[C@@H]21,/,/,3.5
CCOC(=O)c1cc(-c2ccc(Cl)cc2)[nH]c(=O)c1C#N,-0.4,-13.3,/
CNCC(O)Cn1c2ccccc2c2ccccc21 (stereo not given),-1.4,7.0,-5.2
COc1ccc(C2C3CCc4ccccc4C3=NN2C(=O)c2cccs2)cc1 (stereo not given),-2.0,34.7,-0.5
C[C@@H]1CN([C@H](C)CO)C(=O)c2cccc(NC(=O)Nc3ccc4c(c3)OCO4)c2O[C@H]1CN(C)Cc1ccc(C(=O)O)cc1,/,-16.7,/
C[C@H](CO)N1C[C@H](C)[C@@H](CN(C)Cc2ccccc2)Oc2c(NC(=O)Nc3ccc(F)cc3)cccc2C1=O,-4.5,97.9*,/
COc1cc2cc(C)nc(Cc3cccc4ccccc34)c2cc1OC,-1.8,85.8*,/
O=C(/C=C/c1ccccc1)CC(O)CCc1ccccc1 (stereo not given),1.5,26.4,-5.1
Cc1ccc(S(=O)(=O)N(C)C[C@@H]2Oc3ccc(NC(=O)Nc4ccccc4)cc3CC(=O)N([C@H](C)CO)C[C@H]2C)cc1,/,9.6,3.1
Cc1ccc(S(=O)(=O)N2c3ccccc3C(C)(c3ccccc3)CC2(C)C)cc1 (stereo not given),-1.1,107.5*,/
COc1ccc([Si](C)(C)[C@@H]2[C@@H](CCn3cc([C@H](O)c4ccccc4)nn3)O[C@]3(C(=O)N(Cc4cccc(N5CCOC5=O)c4)c4ccccc43)[C@H]2C)cc1,/,/,4.4
C[C@H](CO)N1C[C@H](C)[C@H](CN(C)Cc2ccc(C(=O)Nc3ccccc3N)cc2)Oc2ccc(NS(C)(=O)=O)cc2CC1=O,-1.0,128.8*,/
C[C@@H]1CN([C@@H](C)CO)C(=O)Cc2cc(NC(=O)Nc3cccc4ccccc34)ccc2O[C@@H]1CN(C)Cc1ccc(-c2ccccc2)cc1,-0.9,51.6,1.1
COC(=O)c1ccc([C@H]2C(C#N)=C(N)C(C#N)(C#N)C3=CCC(C(C)(C)C)C[C@@H]32)cc1 (stereo not given in full),-6.9,115.6*,/
COc1ccc(S(=O)(=O)Nc2ccc3c(c2)CC(=O)N([C@@H](C)CO)C[C@H](C)[C@@H](CN(C)CC2CC2)O3)cc1,0.1,-4.4,1.3
COC(=O)CCSc1ncnc2c1sc1nc(N3CCOCC3)c3c(c12)CCCC3,-3.4,4.3,-0.2
